Among the test systems are HCT-15 colon; HT29 colon; SNB-75 CNS; SNB-19 CNS; U251 CNS; PC-3 prostate; SK-MEL-5 melanoma; UACC-62 melanoma; LOX IMVI melanoma; SK-MEL-28 melanoma; SK-MEL-2 melanoma; EKVX NSCLC; SN12C renal; UO-31 renal; TK-10 renal; CAKI-1 renal; A498 renal; CCRF-CEM leukemia; MOLT-4 leukemia; ACHN renal.
What all share (test): NCI-60 one-dose screen, 48 h (100 = growth as untreated, 0 = no growth, -100 = all killed)
Holding throughout (settings): 10 µM unless noted

The structures appear in SMILES notation. The panel holds about 83,000 compounds, 20% with a hit somewhere; the sample as a whole holds those more often.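 Treatment: one concentration, 48 hours, 96-well format. Scoring: percent growth, with anything below 10 considered active.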 Values without a mark were called inactive. Active and inactive are the calls of the source.

For the compound `COc1c(Cl)cc(Cl)c2ccc(C=C3C(=O)NC(=S)NC3=O)nc12`, the growth with HCT-15 colon is 103%; with HT29 colon, 109%; in the assay with SNB-75 CNS it was 95%; with SNB-19 CNS, 99.2%; with U251 CNS, 105%; with PC-3 prostate it was 105%. Besides, the growth in the assay with SK-MEL-5 melanoma is 101%; in the assay with UACC-62 melanoma it was 105%; in the assay on LOX IMVI melanoma, 101%; with SK-MEL-28 melanoma, 103%; in the assay with SK-MEL-2 melanoma it was 105%; with EKVX NSCLC, 104%. In addition, the growth in the assay with SN12C renal is 100%; in the assay on UO-31 renal it was 93.2%; with TK-10 renal, 107%; in the assay with CAKI-1 renal, 91.7%; in the assay with A498 renal, 93.8%; with CCRF-CEM leukemia, 105%. Also, in the assay with MOLT-4 leukemia, the growth is 105%.

Consider `COC(=O)C1NC(=S)N(c2ccc(Cl)cc2)C1/C=C/c1ccccc1` (configuration not stated), for which the growth in the assay on HCT-15 colon is 99.4%; with HT29 colon, 104%; with SNB-75 CNS it was 127%; with SNB-19 CNS it was 103%; with U251 CNS it was 97.5%; with PC-3 prostate it was 86.2%. Also, the growth with SK-MEL-5 melanoma is 102%; in the assay on UACC-62 melanoma, 89.3%; in the assay on LOX IMVI melanoma it was 78.5%; in the assay with SK-MEL-28 melanoma, 118%; in the assay with SK-MEL-2 melanoma, 102%; in the assay with EKVX NSCLC it was 92.4%. For the same compound, the growth was 99.3% in the assay with SN12C renal; 86.8% in the assay with UO-31 renal; 105% in the assay on TK-10 renal; 91.3% in the assay with CAKI-1 renal; 100% in the assay with CCRF-CEM leukemia; 103% with MOLT-4 leukemia.

In the case of `CCOC(=O)C1CC(=O)c2cc(OC)c(OC)cc2C1` (configuration not stated), the growth in the assay on HCT-15 colon is 100%; with HT29 colon it was 88.6%; in the assay with SNB-75 CNS it was 91.7%; in the assay with SNB-19 CNS, 100%; with U251 CNS, 103%; in the assay on PC-3 prostate it was 86.4%. Moreover, the growth in the assay on SK-MEL-5 melanoma is 109%; in the assay on UACC-62 melanoma, 88.5%; with LOX IMVI melanoma, 104%; with SK-MEL-28 melanoma, 119%; in the assay on SK-MEL-2 melanoma, 107%; in the assay on EKVX NSCLC, 114%. Further, the growth in the assay with UO-31 renal was 93.6%; in the assay with TK-10 renal it was 126%; in the assay with ACHN renal, 107%; with CAKI-1 renal, 120%; in the assay with A498 renal, 129%; in the assay on CCRF-CEM leukemia, 84.6%. For the same compound, the growth in the assay on MOLT-4 leukemia was 94.3%.

In the case of `CCCCCCOc1ccc(C(=N)N(CCCC)CCCC)c2ccccc12`, the growth with HCT-15 colon was -82.1% (active); in the assay on HT29 colon, -83.2% (active); in the assay on SNB-75 CNS, -98.9% (active); in the assay on SNB-19 CNS, -88.9% (active); in the assay on U251 CNS, -77.7% (active); with PC-3 prostate, -84.2% (active). Also, the growth in the assay with SK-MEL-5 melanoma was -99.3% (active); with UACC-62 melanoma it was -86% (active); in the assay on LOX IMVI melanoma it was -92.6% (active); in the assay with SK-MEL-28 melanoma, -94.3% (active); with SK-MEL-2 melanoma, -85.6% (active); in the assay on EKVX NSCLC, -75.4% (active). For the same compound, the growth was -93.9% (active) in the assay on UO-31 renal; -92.4% (active) in the assay with TK-10 renal; -92% (active) in the assay with ACHN renal; -83.7% (active) in the assay on CAKI-1 renal; -12.8% (active) with CCRF-CEM leukemia; -38.4% (active) with MOLT-4 leukemia.

Regarding `CCCCCCCCOC(=O)c1ccc(O)c(OC)c1`, the growth is 105% with HCT-15 colon; 97.7% in the assay with HT29 colon; 78.8% in the assay on SNB-75 CNS; 93.2% in the assay with SNB-19 CNS; 85.8% with U251 CNS; 78% in the assay with PC-3 prostate. Moreover, the growth with SK-MEL-5 melanoma is 97.1%; in the assay with UACC-62 melanoma, 92%; with LOX IMVI melanoma, 59.3%; in the assay with SK-MEL-28 melanoma it was 105%; in the assay on SK-MEL-2 melanoma, 97.7%; in the assay on EKVX NSCLC, 105%. Moreover, the growth in the assay on SN12C renal was 85.8%; with TK-10 renal it was 98.6%; with ACHN renal, 103%; in the assay on CAKI-1 renal, 91.9%; in the assay on CCRF-CEM leukemia, 1.05% (active); with MOLT-4 leukemia, 12.9%.

For `Cc1[nH]c(C(=O)Nc2ccccc2OCc2cccc(C(=O)NCCN)c2)c(Cl)c1Cl`, the growth in the assay on HCT-15 colon is 86.3%; in the assay on HT29 colon, 38.2%; with SNB-75 CNS, 86.2%; with SNB-19 CNS, 58.3%; in the assay on U251 CNS, 4.71% (active); with PC-3 prostate, 79.7%. Further, the growth in the assay with SK-MEL-5 melanoma was 95.3%; with UACC-62 melanoma, 92.6%; with LOX IMVI melanoma, -48.1% (active); in the assay with SK-MEL-28 melanoma, 84.3%; in the assay with SK-MEL-2 melanoma it was 107%; in the assay with EKVX NSCLC, 89.1%. The growth with UO-31 renal is 75%; in the assay on TK-10 renal it was 138%; in the assay with ACHN renal, 101%; with CAKI-1 renal, 85.6%; with CCRF-CEM leukemia, 25.1%; in the assay on MOLT-4 leukemia it was 40.3%.

With `COc1cc(/C=C2\C(=O)N(Cc3ccc(Cl)cc3)c3ccccc32)cc(OC)c1OC`, the growth with HCT-15 colon is -37.7% (active); with HT29 colon it was 8.97% (active); in the assay with SNB-75 CNS it was 12.5%; with SNB-19 CNS, 50.3%; in the assay on U251 CNS, 3.6% (active); with PC-3 prostate it was 38.6%. For the same compound, the growth is 41.6% in the assay on SK-MEL-5 melanoma; 22.2% in the assay with UACC-62 melanoma; -57.1% (active) in the assay on LOX IMVI melanoma; -42.6% (active) in the assay with SK-MEL-28 melanoma; 90.2% in the assay on SK-MEL-2 melanoma; 88.8% in the assay on EKVX NSCLC. For the same compound, the growth was 26.6% with UO-31 renal; 20.5% with TK-10 renal; 40.6% with ACHN renal; 24.6% with CAKI-1 renal; 26.2% with A498 renal; -3.04% (active) in the assay with CCRF-CEM leukemia. Moreover, in the assay with MOLT-4 leukemia, the growth is 8.46% (active).

For `CCOC(=O)c1c(SC)nn(-c2cc(=O)[nH]c3ccc(Br)cc23)c1N`, the growth with HCT-15 colon was 106%; in the assay with HT29 colon, 107%; with SNB-75 CNS, 94%; in the assay on SNB-19 CNS it was 101%; with U251 CNS, 94.1%; in the assay with PC-3 prostate, 94.2%. In addition, the growth with SK-MEL-5 melanoma was 101%; with UACC-62 melanoma, 102%; in the assay with LOX IMVI melanoma it was 90.1%; in the assay with SK-MEL-28 melanoma it was 117%; with SK-MEL-2 melanoma, 99%; in the assay with EKVX NSCLC, 88.2%. Also, the growth is 81% in the assay with UO-31 renal; 110% with TK-10 renal; 98.3% in the assay with ACHN renal; 87.2% in the assay with CAKI-1 renal; 110% in the assay on A498 renal; 111% with CCRF-CEM leukemia. For the same compound, the growth with MOLT-4 leukemia was 111%.

Turning to `CC(C)CCSc1nc(NNC(N)=O)c(C#N)c(-c2ccccc2)n1`, the growth with HCT-15 colon was 98.7%; in the assay with HT29 colon, 115%; in the assay with SNB-75 CNS, 97.6%; in the assay on SNB-19 CNS, 99.2%; in the assay with U251 CNS it was 109%; with PC-3 prostate, 98.7%. Also, the growth in the assay with SK-MEL-5 melanoma was 104%; with UACC-62 melanoma, 98.1%; in the assay with LOX IMVI melanoma, 97.6%; in the assay on SK-MEL-28 melanoma, 104%; in the assay with SK-MEL-2 melanoma it was 107%; with EKVX NSCLC, 99.9%. The growth with UO-31 renal was 85.1%; in the assay on TK-10 renal it was 105%; with ACHN renal, 97%; in the assay on CAKI-1 renal, 93.7%; with A498 renal, 105%; with CCRF-CEM leukemia, 100%. The growth in the assay on MOLT-4 leukemia is 110%.

Source of the values: PubChem BioAssay (NCI).
